Rows were chosen to be rich in hits. Some 7.6% of all compounds tested hit in one or more screens of this group.
VP16 counter: inhibits Gal4-VP16 luciferase reporter, ROR gamma counter-screen | Drosophila S2 Gal4-VP16 UAS-luciferase, luminescence, 20 h | Potency, µM (highest dose often 53.6 µM), for inactives: at the highest dose activity, negative = inhibition, actives largely listed as inhibitors | hit rate 3.5% among 310,000 | AID 2546;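 note: Gal4-VP16 expression switched on by copper sulfate through the metallothionein promoter; potency is the fitted concentration of half-maximal effect; % is set by controls: 0 for no effect and ±100 for the full control effect; nearly all actives have a fitted effect of over 50% in size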
RORg inh: ROR gamma (mouse) transcription inhibition; P51450; Drosophila S2 Gal4-RORgamma UAS-luciferase reporter, 20 h; Potency, µM (titrated, usually from 53.6 µM), for inactives: top-dose activity change, negative = inhibition, usual class: inhibitors; hit rate 5.4% among 310,000; AID 2551; note: potency is the fitted concentration of half-maximal effect; % is set by controls: 0 for no effect and ±100 for the full control effect; nearly all actives have a fitted effect of over 60% in size
Target sequence (P51450 whole entry, looked up, the tested form may be a part): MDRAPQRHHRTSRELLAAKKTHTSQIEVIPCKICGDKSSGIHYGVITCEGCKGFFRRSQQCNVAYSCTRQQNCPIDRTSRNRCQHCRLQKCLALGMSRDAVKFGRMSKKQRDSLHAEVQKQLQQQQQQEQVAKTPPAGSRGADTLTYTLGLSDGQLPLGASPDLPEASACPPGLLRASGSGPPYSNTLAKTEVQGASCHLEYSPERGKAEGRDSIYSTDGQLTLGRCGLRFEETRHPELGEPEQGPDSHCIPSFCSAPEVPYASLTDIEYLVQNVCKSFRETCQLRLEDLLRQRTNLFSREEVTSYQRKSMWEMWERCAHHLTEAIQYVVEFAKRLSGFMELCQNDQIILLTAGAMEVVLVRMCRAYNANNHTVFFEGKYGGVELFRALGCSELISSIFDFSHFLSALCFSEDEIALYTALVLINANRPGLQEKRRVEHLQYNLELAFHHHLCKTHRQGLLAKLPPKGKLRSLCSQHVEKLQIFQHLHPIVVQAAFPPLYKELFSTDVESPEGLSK
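Drosophila Schneider cells stably carrying a metallothionein-driven Gal4 DBD–ROR gamma fusion and a UAS-Photinus luciferase reporter were exposed to compound for 1 hr, then induced with copper sulfate (700 uM final) for 20 hr at ambient temperature before luminescence reading.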
BRCA1 expr act: increases BRCA1 expression. MCF7-BRCA1-FFLuc reporter, luminescence, 48 h; response scale: scaled: vehicle 0%, 10 µM genistein 100%. Potency, µM (doses to about 46.1 µM), without a hit: at the top dose activation, most hits filed as activators. hit rate 1.1% among 380,000. AID 624202; note: potency is the fitted concentration of half-maximal effect; nearly all actives have a fitted effect of over 80% in size
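MCF7 cells carrying a BRCA1-firefly luciferase reporter (2000 cells/well, phenol-red free MEM) were attached for 2 h at 37 °C, then given compounds for 48 h. Luminescence was read 15 min after luciferase reagent; activity normalized to genistein (10 microM) and DMSO.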
p53 reactivation: mutant p53 re-activation in reporter cells. H1299 p53-A138V BP100-luciferase reporter, luminescence, 24 h. Potency, µM (top dose mostly 92.2 µM), without a hit: at the highest dose activity change, positive = activation, actives largely listed as activators. hit rate 0.063% among 320,000; note: potency is the fitted concentration of half-maximal effect; % of control where 0% means no effect; nearly all actives have a fitted effect of over 45% in size
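p53-null H1299 cells stably carrying temperature-sensitive p53-A138V and a BP100-luciferase reporter were pinned with compounds (4-point, 1:5 series) and held 24 hrs at 37 deg C. Luminescence was read 10 min after detection reagent.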
ELG1 repair inh: ELG1-dependent DNA repair inhibition; hit rate 2.3% among 330,000; HEK293T ELG1-luciferase reporter, luminescence, 16 h; DNA damage induced by 5-fluorouridine; Potency, µM (top dose mostly 46.1 µM), inactives show at the top dose activity change, negative = inhibition, hits mostly inhibitors; note: potency is the fitted concentration of half-maximal effect; % is set by controls: 0 for no effect and ±100 for the full control effect; nearly all actives have a fitted effect of over 55% in size
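5-Fluorouridine DNA damage + compound/DMSO, 2,000 cells/well, 16 h, 37 °C/5% CO2. ONE-Glo, 30 min RT, luminescence. Readout = decrease in reporter signal.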
Giardia kill: Giardia lamblia killing. Giardia lamblia trophozoite viability. activity change, % at 7.66 µM, hits read low. hit rate 0.15% among 340,000; in the data active = activity change below about -80%; inconclusive = between about -30% and that limit;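 note: parasites exposed to compound for two days anaerobically before the ATP read; % is set by controls: 0 for no effect and ±100 for the full control effect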
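Luminescent ATP signal served as the viability read-out, measured 15-30 min after adding ATP detection reagent to trophozoites that had been incubated with compounds for 48 hrs at 37 deg C anaerobically at 100 cells/well.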
* marks the source's active call; other numbers are inactive results; ? = inconclusive; · = no result given; [ ] = another dose, or the depositor's remark. Unless noted, calls come from the whole dose curve; as a rule, active = well fitted curve in the direction sought with a large enough effect; inconclusive = small, poorly fitted or top-dose-only effect, or another doubt; inactive = no such curve, though single readings can be large; an effect the other way counts as inactive or inconclusive.

SMILES	VP16 counter	RORg inh	BRCA1 expr act	p53 reactivation	ELG1 repair inh	Giardia kill
O=C1c2cccc(Cl)c2C(=O)N1c1ccccn1	·	·	-5%	·	·	12
O=C(NC(=S)NC1CCCCCC1)c1cncc(Br)c1	6.3µM*	3.5µM*	11µM*	?	?	5
O=C(CSc1nc2ccccc2c(=O)n1NC(=O)c1ccccc1)c1ccccc1	-13%	-8%	82%	?	?	11
Cc1ccc(-n2nnnc2SCn2nnc3ccccc3c2=O)cc1	?	?	?	?	?	13
c1ccc(OCc2nc(-c3ccncc3)no2)cc1	-7%	6%	11µM*	9%	?	18
CC1(C)OC(=O)C(=CNCCc2ccc(O)cc2)C(=O)O1	-4%	15%	8%	1%	-22%	4
COc1ccc(CNC(=O)/C=C/c2cc([N+](=O)[O-])ccc2OC(F)F)cc1	5%	42%	1%	0%	-24%	-11
N#C/C(=C/c1ccc(OCc2ccc(C(=O)O)cc2)cc1)C(=O)Nc1ccccc1	25%	-3%	-2%	-1%	9%	8
N/C(=N\OC(=O)c1ccc2c(c1)OCO2)c1ccc(Cl)cc1	-23%	25%	8.9µM*	?	?	-18
COc1ccccc1C(=O)Nc1ccnn1C1CCN(C2CCSCC2)CC1	6%	-31%	27%	6%	-3%	6
COc1ccc(OC)c(/C=C2\S/C(=N/NC(=O)c3ccc4ccccc4c3)NC2=O)c1	?	1.4µM*	-30%	-11%	-3%	13
O=S(=O)(Nc1ccc(O)c2ccccc12)c1cccs1	-26%	?	-91%	-11%	9.2µM*	2
CC(=O)Nc1cccc(NC(=S)Nc2ccc(F)cc2F)c1	-13%	20%	5%	6%	15%	7
c1ccc(-c2nc(NCC3CCCO3)c3ccccc3n2)nc1 (stereo not drawn)	7.1µM*	1.6µM*	-1%[1.84 µM]	-3%	18µM*	4
CC1=NN(c2ccccc2)C(=O)C1C=Nc1ccc(N(C)C)cc1 (stereo not drawn)	-4%	-26%	-21%	?	6.5µM*	-15
CCn1c(NC(=O)c2ccc(COc3ccc(C)cc3[N+](=O)[O-])o2)nc2ccccc21	5µM*	2.2µM*	1%	-2%	?	-11
Clc1ccccc1-c1nc(NCCN2CCOCC2)c2ccccc2n1	5%	-11%	·	·	·	·
COc1ccc(/C=C2\C(=O)ON=C2c2cccc([N+](=O)[O-])c2)cc1	4%	5%	·	4%	2%	·
CN(C)c1ccc(Nc2nc(N)c([N+](=O)[O-])c(N3CCOCC3)n2)cc1	-2%	24%	-11%	2%	16µM*	17
O=C(Nc1nnc(-c2ccccc2Cl)o1)c1cccnc1	1.3µM*	0.89µM*	28%	17%	?	8
CCOC(=O)C1CCCN(C(=O)c2ccc(Cl)c(S(=O)(=O)N3CCCCCC3)c2)C1 (stereo not drawn)	?	?	-23%	-4%	10µM*	0
Clc1ccccc1CSc1ncn(-c2ccccc2)n1	-6%	26%	77%	?	?	-11
COc1ccc2[nH]cc(CCNc3ccnc(-c4c(C)noc4C)n3)c2c1	-25%	4%	·	·	·	·
CCOc1ccc(-c2n[nH]c(C)c2Oc2ccc(OC)cc2)c(O)c1	5µM*	2.2µM*	-37%	23%	0%	12
CCOC(=O)Nc1ccc2c(c1)N(C(=O)CCN(CC)CC)c1ccccc1CC2	-16%	-2%	-42%	·	0%	28
SMILES	VP16 counter	RORg inh	BRCA1 expr act	p53 reactivation	ELG1 repair inh	Giardia kill
CCN(CC)c1ccc(/C=N/Nc2nc(C)cc(C)n2)cc1	13µM*	1µM*	-44%	-3%	?	6
S=c1nc(C2COc3ccccc3O2)[nH][nH]1 (stereo not drawn)	17%	13µM*	54%	10%	-3%	21
COc1cccc2oc3ccc(C#CC4(N)CCCCC4)cc3c(=O)c12	?	?	7.9µM*	·	?	8
CCOC(=O)c1c(NC(=O)CSc2nnc(-c3cccnc3)o2)sc(C(C)=O)c1C	?	10µM*	8%	-12%	-31%	-17
CC1CC(C)CN(S(=O)(=O)c2ccc(C(=O)Nc3sccc3C(N)=O)cc2)C1 (stereo not drawn)	?	-14%	-37%	-12%	?	6
O=C(Nc1ccc([N+](=O)[O-])cc1)c1ccc(Cn2cc([N+](=O)[O-])cn2)cc1	8%[10 µM]	38%	-21%	15%	?	-28
CCN(CC)S(=O)(=O)c1cc(NC(=O)CCCOc2ccc(C(C)=O)cc2)ccc1C	-22%	25%	-32%	24%	16µM*	16
Cc1cc(Cl)c(S(=O)(=O)N2CCN(c3ccc(F)cc3)CC2)cc1OCC(N)=O	-19%	0%	-3%	-6%	?	-8
CCOc1ccc(-n2c(SCc3nc(-c4ccc(OC)cc4)no3)nnc2-c2ccncc2)cc1	·	·	-9%	·	·	·
CCN(CC(=O)Nc1c(F)cccc1F)C(=O)CCc1nc2cc(S(=O)(=O)N(C)C)ccc2n1CC	-3%	9%	-18%	11%	-7%	-13
CNc1cccc(-c2ccc(C(C)=O)s2)n1	·	·	6.3µM*	·	·	·
O=[N+]([O-])c1cccc(-c2n[nH]c(=S)n2-c2ccc(Br)cc2)c1	0%	10µM*	0%	-1%	9%	-6
O=C(O)c1cc(NS(=O)(=O)c2cccs2)cc(NS(=O)(=O)c2cccs2)c1	·	·	1%	-14%	27%	-8
CCOC(=O)c1ccc(-n2ncc(C(=O)OCC)c2N)cc1	13%	?	3%	18%	5%	-22
Cc1ccc(C)c2[nH]c(=O)c(CN(Cc3ccco3)C(=O)Nc3ccccc3)cc12	3%	3%	-8%	-1%	5.2µM*	-3
COc1ccc2cc1Oc1ccc(cc1)CC1c3c(cc(OC)c4c3Oc3cc5c(cc3O4)CCNC5C2)CCN1C (stereo not drawn)	7.1µM*	4.5µM*	-81%	-14%	?	?
CN(C(=O)C1CC1)C1CCS(=O)(=O)C1 (stereo not drawn)	·	·	21%	6%	0%	18
O=C(NNC1=NCCCCC1)c1cccc([N+](=O)[O-])c1	-12%	-4%	-19%	7%	9%	2
O=C(NC(=S)Nc1ccccc1N1CCOCC1)c1ccccc1F	20µM*	13µM*	3%	0%	2%	-10

Screens deposited in PubChem by National Center for Advancing Translational Sciences (NCATS).
